Assay [1] concerns the target human Peroxisome Proliferator-activated Receptor delta (PPARd), PPARD (gene 5467) (UniProt Q03181). Nature of the assay: ATG_PPARd_TRANS: Attagene TRANS-FACTORIAL HepG2 Assay for human Peroxisome Proliferator-activated Receptor delta (PPARd) (AID 2283002). Summed up: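 Read-out is induced reporter mRNA, quantified by RT-PCR with fluorescent labelling and capillary electrophoresis after 24 h dosing. Cells are HepG2 transiently carrying multiple GAL4-UAS reporter units driven by exogenous NR-GAL4 chimeras; DMSO serves as baseline.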

Read-out in assay [2]: Intercellular Adhesion Molecule 1 (ICAM1), ICAM1 (gene 3383)
Briefly: BSK_3C_ICAM1: BioMAP Diversity Plus: 3C Assay for Intercellular Adhesion Molecule 1 (ICAM1) Biomarker Activity (AID 2283003; active = hit-call score of the fitted dose curve at least 0.9, where 1 is the maximum; inactive = score below 0.9). The conditions noted are these: primary human endothelial cells (HUVEC); actives raise or lower the signal. The method, boiled down:
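ELISA readout of ICAM1 in human umbilical vein endothelial cells in the 3C system, taken 24 h post-dose. Gain or loss of signal versus DMSO was fitted in both directions, with SRB total-protein staining run in parallel.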

The target of assay [3] is Retinoic acid receptor alpha (Homo sapiens) (UniProt P10276). Nature of the assay: ATG_RARa_TRANS: Attagene TRANS-FACTORIAL HepG2 Assay for human Retinoic Acid Receptor alpha (RARa) (AID 2283005). The method, boiled down:
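Reporter transcripts, measured by RT-PCR with fluorescent labeling and capillary electrophoresis after 24 h dosing, reflect activity of an exogenous human RARa–GAL4 fusion in transiently transfected HepG2. Fitted for increase relative to DMSO.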

Assay [4] is described as follows: BSK_3C_Proliferation: Cell Proliferation Assessment in the BioMAP Diversity Plus: 3C Assay (AID 2283006; active = hit-call score of the fitted dose curve at least 0.9, where 1 is the maximum; inactive = score below 0.9;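 for AC50: potency may reflect either rise or fall in cell number versus DMSO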). The conditions noted are these: primary human endothelial cells (HUVEC). The method, boiled down: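 Proliferation as total protein: sulforhodamine B (0.1%) stain of TCA-fixed subconfluent human umbilical vein endothelial cells, absorbance 560 nm, 48 h after dosing. Activity fitted in both directions against DMSO baseline.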

The target in assay [5] is Peroxisome proliferator-activated receptor gamma (Homo sapiens) (UniProt P37231). Nature of the assay: ATG_PPARg_TRANS: Attagene TRANS-FACTORIAL HepG2 Assay for human Peroxisome Proliferator-activated Receptor-gamma (PPARg) (AID 2283007). The method, boiled down: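 HepG2 cells are transiently transfected with GAL4-UAS reporter units driven by chimeric NR-Gal4 fusions and dosed for 24 h. Reporter mRNA is quantified by RT-PCR, 6-FAM labelling, HpaI digestion and capillary electrophoresis. Induction is scored against DMSO.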

Assay [6] addresses human RAR-related Orphan Receptor gamma (RORg), RORC (gene 6097) (UniProt P51449). Briefly: ATG_RORg_TRANS: Attagene TRANS-FACTORIAL HepG2 Assay for human RAR-related Orphan Receptor gamma (RORg) (AID 2283011). The method, boiled down: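 Activity is scored as increase in GAL4-UAS reporter mRNA over DMSO, detected by fluorescent RT-PCR and capillary electrophoresis in HepG2 cells transiently expressing a RORg-Gal4 chimera, 24 h after dosing.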

In assay [7] the target is human Peroxisome Proliferator-activated Receptor alpha (PPARa), PPARA (gene 5465) (UniProt Q07869). Briefly: ATG_PPARa_TRANS: Attagene TRANS-FACTORIAL HepG2 Assay for human Peroxisome Proliferator-activated Receptor alpha (PPARa) (AID 2283001). Summed up: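 Reporter transcripts quantified by RT-PCR plus capillary electrophoresis after 24 h treatment, fitted upward relative to DMSO. Cells: human HepG2 transiently carrying multiple GAL4-UAS reporter units driven by NR-Gal4 chimeras.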

In assay [8] the target is Nuclear receptor subfamily 1 group I member 2 (Homo sapiens) (UniProt O75469). Briefly: ATG_PXR_TRANS: Attagene TRANS-FACTORIAL HepG2 Assay for human Pregnane X Receptor (PXR) (AID 2283008). The method, boiled down:
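Multiplexed TRANS reporter panel in HepG2; this component tracks PXR-Gal4-driven reporter mRNA after 24 h dosing, measured by RT-PCR with capillary electrophoresis fluorescence, fitted against DMSO.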

The target in assay [9] is human Retinoic Acid Receptor beta (RARb), RARB (gene 5915) (UniProt P10826). Nature of the assay: ATG_RARb_TRANS: Attagene TRANS-FACTORIAL HepG2 Assay for human Retinoic Acid Receptor beta (AID 2283004). Summed up: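 HepG2, transient MRTU transfection, NR–Gal4 chimera, 24 h treatment; RT-PCR plus CE fluorescence detection of reporter mRNA; gain of signal vs DMSO.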
The target in assay [10] is human Retinoic Acid Receptor gamma (RARg), RARG (gene 5916) (UniProt P13631). Nature of the assay: ATG_RARg_TRANS: Attagene TRANS-FACTORIAL HepG2 Assay for human Retinoic Acid Receptor gamma (RARg) (AID 2283009). The method, boiled down:
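Transactivation of exogenous RARg-Gal4 fusion measured as reporter transcript induction after 24 h in transfected HepG2 cells. RNA reverse-transcribed, amplified, fluorescently labeled and resolved by capillary electrophoresis; increase relative to DMSO.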

The source of these data is PubChem BioAssay (EPA / NIEHS).

Records with an inconclusive call do not appear. Active and inactive are the calls of the source. Rule for the calls, unless noted: active = hit-call score of the fitted dose curve at least 0.9, where 1 is the maximum; inconclusive = response in the unintended direction; inactive = score below 0.9.

Chain of human Retinoic Acid Receptor beta (RARb), RARB (gene 5915) (P10826 whole entry, looked up, the tested form may be a part): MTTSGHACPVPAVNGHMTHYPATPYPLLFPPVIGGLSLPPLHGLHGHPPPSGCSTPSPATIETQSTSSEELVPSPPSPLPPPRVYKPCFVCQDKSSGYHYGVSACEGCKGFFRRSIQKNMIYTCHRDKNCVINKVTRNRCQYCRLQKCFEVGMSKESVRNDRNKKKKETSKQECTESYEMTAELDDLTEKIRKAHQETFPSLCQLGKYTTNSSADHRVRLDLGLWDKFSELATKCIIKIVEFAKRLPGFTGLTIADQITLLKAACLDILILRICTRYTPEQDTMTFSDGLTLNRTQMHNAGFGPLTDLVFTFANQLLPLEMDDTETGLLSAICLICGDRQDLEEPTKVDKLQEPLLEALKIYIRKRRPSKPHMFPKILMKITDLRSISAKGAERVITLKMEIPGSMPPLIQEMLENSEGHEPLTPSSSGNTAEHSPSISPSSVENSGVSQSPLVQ
Chain of Nuclear receptor subfamily 1 group I member 2 (Homo sapiens) (O75469 whole entry, looked up, the tested form may be a part): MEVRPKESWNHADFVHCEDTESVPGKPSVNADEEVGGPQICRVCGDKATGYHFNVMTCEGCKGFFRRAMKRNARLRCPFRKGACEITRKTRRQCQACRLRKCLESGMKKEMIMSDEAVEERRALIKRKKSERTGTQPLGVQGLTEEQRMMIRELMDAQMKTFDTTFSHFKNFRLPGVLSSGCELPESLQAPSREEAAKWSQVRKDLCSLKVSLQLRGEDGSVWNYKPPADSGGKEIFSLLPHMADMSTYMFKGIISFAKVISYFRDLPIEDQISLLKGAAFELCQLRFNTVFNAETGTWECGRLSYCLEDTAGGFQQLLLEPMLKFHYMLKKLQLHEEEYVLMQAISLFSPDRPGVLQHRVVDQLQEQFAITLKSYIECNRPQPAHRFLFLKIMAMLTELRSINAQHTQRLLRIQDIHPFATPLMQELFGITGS
Chain of human RAR-related Orphan Receptor gamma (RORg), RORC (gene 6097) (P51449 whole entry, looked up, the tested form may be a part): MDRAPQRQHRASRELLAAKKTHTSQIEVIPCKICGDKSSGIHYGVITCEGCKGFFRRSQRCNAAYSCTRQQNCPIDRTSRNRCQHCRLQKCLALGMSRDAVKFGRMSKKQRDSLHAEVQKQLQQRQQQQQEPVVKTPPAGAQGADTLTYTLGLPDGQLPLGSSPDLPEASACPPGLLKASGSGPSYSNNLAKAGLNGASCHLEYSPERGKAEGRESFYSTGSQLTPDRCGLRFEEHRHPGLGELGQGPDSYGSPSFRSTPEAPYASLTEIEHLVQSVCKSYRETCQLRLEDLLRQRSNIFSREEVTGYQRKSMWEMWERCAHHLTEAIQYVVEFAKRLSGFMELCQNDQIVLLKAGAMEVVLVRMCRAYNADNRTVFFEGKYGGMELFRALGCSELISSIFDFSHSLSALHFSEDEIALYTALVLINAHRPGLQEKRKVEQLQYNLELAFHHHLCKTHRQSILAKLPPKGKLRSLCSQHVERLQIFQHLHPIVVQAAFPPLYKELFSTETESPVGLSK
Chain of human Peroxisome Proliferator-activated Receptor delta (PPARd), PPARD (gene 5467) (Q03181 whole entry, looked up, the tested form may be a part): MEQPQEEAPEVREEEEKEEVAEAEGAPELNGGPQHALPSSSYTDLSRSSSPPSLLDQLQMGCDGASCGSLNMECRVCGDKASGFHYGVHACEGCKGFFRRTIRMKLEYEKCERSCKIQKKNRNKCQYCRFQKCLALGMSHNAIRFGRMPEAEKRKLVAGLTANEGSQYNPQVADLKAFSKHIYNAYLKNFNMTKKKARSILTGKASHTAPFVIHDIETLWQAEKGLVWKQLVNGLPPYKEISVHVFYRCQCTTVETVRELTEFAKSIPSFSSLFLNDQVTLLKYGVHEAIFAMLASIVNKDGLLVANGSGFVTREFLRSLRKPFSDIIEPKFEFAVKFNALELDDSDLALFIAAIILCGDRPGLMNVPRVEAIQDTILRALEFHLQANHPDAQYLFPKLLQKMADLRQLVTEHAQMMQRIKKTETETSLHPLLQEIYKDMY
Chain of human Retinoic Acid Receptor gamma (RARg), RARG (gene 5916) (P13631 whole entry, looked up, the tested form may be a part): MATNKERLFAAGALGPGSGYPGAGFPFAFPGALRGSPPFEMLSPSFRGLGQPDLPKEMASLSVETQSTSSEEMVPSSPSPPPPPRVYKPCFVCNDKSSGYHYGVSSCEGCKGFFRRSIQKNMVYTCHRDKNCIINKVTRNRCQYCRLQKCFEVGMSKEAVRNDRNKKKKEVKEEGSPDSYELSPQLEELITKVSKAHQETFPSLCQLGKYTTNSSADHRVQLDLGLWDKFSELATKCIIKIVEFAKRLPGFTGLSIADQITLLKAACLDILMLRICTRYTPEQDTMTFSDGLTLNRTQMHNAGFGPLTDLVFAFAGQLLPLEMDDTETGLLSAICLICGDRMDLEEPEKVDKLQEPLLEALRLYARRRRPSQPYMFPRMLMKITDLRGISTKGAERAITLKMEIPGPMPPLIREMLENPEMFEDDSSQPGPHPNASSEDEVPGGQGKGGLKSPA
Chain of human Peroxisome Proliferator-activated Receptor alpha (PPARa), PPARA (gene 5465) (Q07869 whole entry, looked up, the tested form may be a part): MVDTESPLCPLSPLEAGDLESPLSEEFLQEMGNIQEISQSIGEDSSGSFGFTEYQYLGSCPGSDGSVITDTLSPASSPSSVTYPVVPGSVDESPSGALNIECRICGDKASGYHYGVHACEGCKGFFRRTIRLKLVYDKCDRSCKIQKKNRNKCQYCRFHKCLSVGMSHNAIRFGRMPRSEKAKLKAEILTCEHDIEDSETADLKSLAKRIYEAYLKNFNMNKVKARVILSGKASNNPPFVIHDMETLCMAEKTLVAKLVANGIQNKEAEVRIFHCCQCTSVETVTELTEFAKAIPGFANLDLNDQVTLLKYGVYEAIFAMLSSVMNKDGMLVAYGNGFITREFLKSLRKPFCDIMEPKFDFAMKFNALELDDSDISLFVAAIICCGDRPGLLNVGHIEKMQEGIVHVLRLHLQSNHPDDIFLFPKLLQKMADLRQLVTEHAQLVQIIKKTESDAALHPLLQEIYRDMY
Chain of Retinoic acid receptor alpha (Homo sapiens) (P10276 whole entry, looked up, the tested form may be a part): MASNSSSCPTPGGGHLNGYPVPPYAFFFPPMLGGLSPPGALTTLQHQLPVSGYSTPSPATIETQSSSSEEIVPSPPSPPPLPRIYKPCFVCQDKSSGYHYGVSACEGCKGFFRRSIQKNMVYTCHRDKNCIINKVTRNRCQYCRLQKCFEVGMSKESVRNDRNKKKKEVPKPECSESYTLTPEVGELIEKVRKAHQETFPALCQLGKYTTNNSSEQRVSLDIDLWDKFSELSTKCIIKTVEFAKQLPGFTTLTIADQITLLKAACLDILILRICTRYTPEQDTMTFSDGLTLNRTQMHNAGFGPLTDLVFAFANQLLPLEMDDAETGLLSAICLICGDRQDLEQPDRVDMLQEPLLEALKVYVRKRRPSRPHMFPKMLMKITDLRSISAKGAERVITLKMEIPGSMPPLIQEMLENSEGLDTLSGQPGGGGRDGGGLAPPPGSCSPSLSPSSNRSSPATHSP
Chain of Peroxisome proliferator-activated receptor gamma (Homo sapiens) (P37231 whole entry, looked up, the tested form may be a part): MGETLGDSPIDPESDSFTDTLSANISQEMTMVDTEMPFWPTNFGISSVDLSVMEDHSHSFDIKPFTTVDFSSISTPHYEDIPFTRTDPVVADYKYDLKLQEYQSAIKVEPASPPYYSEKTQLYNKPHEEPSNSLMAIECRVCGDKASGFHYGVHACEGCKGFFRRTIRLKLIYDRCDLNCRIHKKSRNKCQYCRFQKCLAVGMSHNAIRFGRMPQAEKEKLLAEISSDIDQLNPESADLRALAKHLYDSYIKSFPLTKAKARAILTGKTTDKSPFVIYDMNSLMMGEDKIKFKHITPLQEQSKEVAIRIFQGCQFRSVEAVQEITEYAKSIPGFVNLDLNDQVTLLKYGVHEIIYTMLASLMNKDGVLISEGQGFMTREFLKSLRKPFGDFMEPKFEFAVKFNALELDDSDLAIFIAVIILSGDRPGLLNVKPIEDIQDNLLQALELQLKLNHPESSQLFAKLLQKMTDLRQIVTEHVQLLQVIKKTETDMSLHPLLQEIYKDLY

With `Clc1ccc(Cl)c(Cl)c1`, the call in [1], in [2], in [3], in assay [4], in [5] and in assay [6] was inactive.

For `CCC(C)c1ccc(O)cc1` (stereo not drawn), the call in assay [7], in assay [2], in assay [4] and in assay [8] was inactive.

As to `Oc1ccccc1Cl`, the result in assay [7], in assay [4], in [5] and in [8] was inactive.

Take `C=CCc1ccc2c(c1)OCO2`: the compound was called inactive in [7], in assay [4], in assay [5] and in assay [8].

As for `CCOC(=O)[C@]1(c2ccccc2)Oc2ccccc2[C@@H]1N`, the compound was classed as inactive in [7], in assay [2], in [9], in assay [3], in assay [5] and in assay [10]. The result in assay [6] was inactive. For the same compound, the AC50 in assay [4] was 30.9 µM (active); in assay [8] it was 11 µM (active).

Take `c1ccc(N=Nc2ccccc2)cc1`: the compound was called inactive in assay [7], in [4] and in assay [8]. Also, the AC50 in assay [5] is 43 µM (active).

On to `Oc1ccc2ccc3cccc4ccc1c2c34`, for which the compound was classed as inactive in [1], in [9], in assay [10] and in [6]. Also, the figures for the AC50 in assay [2], in [4] and in assay [8] were 31.8 µM (active), 24.6 µM (active) and 33.4 µM (active), respectively.

For `Nc1ccc(Oc2ccc(N)cc2)cc1`, the compound was called inactive in assay [7], in [3], in assay [4], in assay [5], in assay [10] and in [6].

Consider `CN(C)c1ccccc1`, for which the call in [7] and in [4] was inactive.

Take `O=[N+]([O-])C(Br)(CO)CO`: the call in assay [7], in assay [9], in assay [5], in assay [10] and in [6] was inactive. Further, the AC50 in assay [4] was 5.94 µM (active).

Consider `CC(C)COC(=O)c1ccccc1C(=O)OCC(C)C`, for which the result in [7] and in assay [2] was inactive. In addition, the results for the half-maximal activity concentration (AC50) in assay [4] and in [5] were 28.6 µM (active) and 44.6 µM (active), respectively.

For the compound `OCCOCCO`, the compound was classed as inactive in [1], in [2], in [9], in [4] and in assay [6].

As for `Nc1ccc([N+](=O)[O-])cc1`, the result in [7], in assay [2], in assay [4], in [8] and in [6] was inactive.

Regarding `Clc1ccc(C(c2ccc(Cl)cc2)C(Cl)Cl)cc1`, the compound was called inactive in assay [7] and in assay [5]. For the same compound, the half-maximal activity concentration (AC50) was 37.9 µM (active) in [2], 15.3 µM (active) in assay [4] and 7.96 µM (active) in [8].

With `Nc1ccc(Cl)cc1N`, the outcome in [7], in [2], in [9], in assay [3], in assay [4] and in [5] was inactive. The call in [8] and in [10] was inactive.

For `N#CC(Br)(Br)C(N)=O`, the outcome in assay [1], in [2], in assay [9], in assay [3], in assay [4] and in [8] was inactive. In addition, the compound was called inactive in assay [10] and in assay [6].

For `c1ccc(C2CO2)cc1` (stereo not drawn), the compound was classed as inactive in [7], in assay [4], in assay [5] and in [6].

Take `Nc1ccc(Cc2ccc(N)cc2)cc1`: the compound was called inactive in assay [7], in assay [9], in [4], in assay [5] and in assay [6].

With `Cc1ccc(N)cc1`, the compound was called inactive in [7], in assay [2], in [4] and in assay [6].

As to `ClC1=C(Cl)C2(Cl)C3C(Cl)C=CC3C1(Cl)C2(Cl)Cl` (stereo not drawn), the result in assay [1], in [5], in assay [8] and in assay [10] was inactive. Further, the AC50 in assay [4] is 7.84 µM (active).

Take `CCCCC(CC)COC(=O)c1ccc(C(=O)OCC(CC)CCCC)c(C(=O)OCC(CC)CCCC)c1` (stereo not drawn): the result in assay [2], in [9], in assay [4] and in assay [8] was inactive.

As for `CNC(=O)Oc1cccc2c1OC(C)(C)C2`, the call in [1], in assay [4], in [5] and in assay [8] was inactive.

For orientation: AC50 means the concentration giving half of the maximal activity seen.
